# Test results reported in PubChem BioAssay (NCI).
# About 79,000 compounds went through this panel and 15% of them were active in at least one assay; those are over-represented in the sample as a whole. The source made the active and inactive calls. No stated cut-off is given here; in the data, active means growth inhibition above about 70%; inactive means the rest.
# Experiment: NCI Yeast Anticancer Drug Screen. Data for the wt2 strain (AID 169);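 further: 0% = growth of vehicle-treated yeast cultures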
# Conditions: S. cerevisiae wt2 strain growth inhibition; at 100.0 µM; stronger effect = higher value
# In short: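 Steps: yeast strain treated with compound; growth recorded; inhibition calculated relative to cultures given vehicle alone.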
row,SMILES,growth inhibition
1,CCOP(=O)(OCC)C(Cc1ccccc1)N=C(c1ccccc1)c1ccccc1 (stereo not drawn),98% (active)
2,CCc1ncnc2cc(OCC3CO3)c(OC)cc12 (stereo not drawn),72% (active)
3,CCOC(=O)[C@H]1Nc2ccccc2C2c3ccccc3CC21 (stereo partly drawn),48% (inactive)
4,O=CNc1ccc2c(c1)C(=O)c1ccccc1-2,96% (active)
5,CCOc1ccc2c(c1)c(CC(=O)O)cn2C,61% (inactive)
6,OC1CSCCCSCCSCCCSC1,-22% (inactive)
7,N#Cc1c(N)[nH]c2ccc(Sc3ccccc3)cc12,96% (active)
8,Cc1ccc(-c2ccc(Nc3c4ccccc4nc4ccccc34)cc2)cn1,39% (inactive)
9,c1ccc2c(c1)NC(NC1Nc3ccccc3N1)N2,19% (inactive)
10,OC(COc1cccc2ccccc12)CN1CCOCC1 (stereo not drawn),35% (inactive)
11,CCC/C(Cl)=N\OC(=O)Nc1ccc(Br)cc1,99% (active)
12,COc1ccc(/C=C2\SC(=S)N(/C=C/c3nc4ccccc4[nH]c3=O)C2=O)cc1OC,94% (active)
13,O=C(NNc1ccnc2cc(Cl)ccc12)/C(=C\c1ccccc1Cl)NC(=O)c1ccccc1,31% (inactive)
14,CSC1=NNC(SC)=NN1,99% (active)
15,Cc1c(C2=C(Br)C(=O)N(C)C2=O)c(=O)n(C)c(=O)n1C,95% (active)
16,NCCNc1ccc(NCCN)c2c1C(=O)c1c(O)ccc(O)c1C2=O,52% (inactive)
17,Cn1c(=O)c(-c2ccccc2)c(N=[N+]=[N-])c2ccccc21,91% (active)
18,CCCCCCCCCCCCCCCCCCOCC(O)COP(=O)(O)OCC1OC(n2cc(F)c(=O)[nH]c2=O)CC1O (stereo not drawn),94% (active)
